Compound activity (PubChem BioAssay)
A549 tox: kills or reduces viability of A549 cells in Nrf2 counter-screen. A549 ARE-Fluc cells, CellTiter-Fluor viability, 18-24 h. Potency, µM (titrated, usually from 46 µM), for inactives: top-dose activity change, negative = cytotoxicity, most hits filed as inhibitors. hit rate 0.16% among 390,000; also: % is scaled to controls: 0 for no effect and ±100 for the full control effect
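Cytotoxicity counterscreen: CellTiter-Fluor fluorescence was measured in A549 ARE_Fluc cells after 18-24 h of compound exposure in a concentration series. The subsequent BugLite luminescent read reports ARE-luciferase activity.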
Nrf2 block: Nrf2 pathway inhibition; A549 ARE-Fluc reporter, luciferase luminescence, 18-24 h; Potency, µM (series often up to 46 µM), for inactives: at the highest dose activity change, negative = inhibition, usual class: inhibitors; hit rate 2.1% among 360,000; also: % is scaled to controls: 0 for no effect and ±100 for the full control effect; nearly all actives have a fitted effect of over 60% in size
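A549 ARE_Fluc cells, 5000/well, 5% FBS OPTI-MEM; compounds in dose-response, 18-24 h at 37 °C/5% CO2; CellTiter-Fluor viability read (Ex 405/Em 525), then BugLite luciferase luminescence = Nrf2 activity.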
mIDH1 inhibitor: human IDH1 R132H inhibition; O75874; IDH1-R132H enzyme, NADPH consumption, diaphorase/resazurin fluorescence; Potency, µM (doses to about 76.6 µM), without a hit: at the highest dose activity change, negative = inhibition, usual class: inhibitors; hit rate 0.093% among 390,000; AID 602179; also: % is scaled to controls: 0 for no effect and ±100 for the full control effect; nearly all actives have a fitted effect of over 65% in size
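IDH1-R132H (0.5 ug/mL) preincubated 30 min with compound, then NADPH (0.016 mM) and alpha-KG (2 mM) added; 80 min at RT, pH 7.5. Remaining NADPH coupled via diaphorase/resazurin to fluorescence (540/590 nm); concentration-response curves normalized to no-enzyme control.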
ELG1 DNA repair: blocks ELG1-dependent DNA repair in HEK293T cells; hit rate 2.3% among 330,000; Potency, µM (highest dose often 46.1 µM), for inactives: at the top dose activity change, negative = inhibition, actives largely listed as inhibitors; HEK293T ELG1-luciferase reporter, luminescence, 16 h; DNA damage induced by 5-fluorouridine; also: % is scaled to controls: 0 for no effect and ±100 for the full control effect; nearly all actives have a fitted effect of over 55% in size
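DMSO vehicle served as the neutral condition. Each well held 2,000 cells given 5-fluorouridine plus compound; after 16 hr at 37 °C/5% CO2, ONE-Glo was added and luciferase measured 30 min later.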
Nrf2 activator: Nrf2 pathway activation; Potency, µM (doses to about 46.1 µM), for the others: at the highest dose activation, usual class: activators; AREc32 ARE-luciferase reporter (MCF7-derived line), luminescence, 24 h; hit rate 0.31% among 410,000; also: % of control where 0% means no effect; nearly all actives have a fitted effect of over 65% in size
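Each well held 1000 AREc32 cells, which were incubated with compound for 24 hr at 37 deg C after overnight attachment, and ARE reporter activity was quantified by firefly luciferase luminescence.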
ELG1 FLuc counter: luciferase inhibition in cell-free luciferin readout for ELG1 hits; cell-free firefly luciferase luminescence counter-screen, ViewLux; shares compounds with ELG1 DNA repair; Potency, µM (highest dose often 46.1 µM), inactives show at the highest dose activity change, negative = inhibition, actives largely listed as inhibitors; hit rate 3% among 350; also: % is scaled to controls: 0 for no effect and ±100 for the full control effect
ELG1-Luc inh: inhibits ELG1-dependent DNA repair in HEK293T cells, confirmed; shares compounds with ELG1 DNA repair; HEK293T ELG1-luciferase levels, luminescence; cells co-treated with 5-fluorouridine; Potency, µM (highest dose often 46.1 µM), for the others: at the highest dose activity change, negative = inhibition, hits mostly inhibitors; hit rate 68% among 670; AID 624248; also: % is scaled to controls: 0 for no effect and ±100 for the full control effect; nearly all actives have a fitted effect of over 55% in size
ELG1-Luc MMS: MMS-stimulated human ELG1 repair inhibition, confirmed; shares compounds with ELG1 DNA repair; HEK293T luciferase-tagged ELG1 level, MMS stimulated; Potency, µM (series often up to 46.1 µM), for inactives: at the top dose activity change, negative = inhibition, hits mostly inhibitors; hit rate 53% among 670; also: % is scaled to controls: 0 for no effect and ±100 for the full control effect; nearly all actives have a fitted effect of over 60% in size
ELG1 5-FU: confirmation of ELG1 repair inhibitors: viability with 5FU; Potency, µM (doses to about 46.1 µM), without a hit: at the highest dose activity change, negative = viability loss, actives largely listed as cytotoxic; shares compounds with ELG1 DNA repair; cell viability with 5-FU, ELG1-dependent repair; 670 tested, under 10 active;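 also: ELG1-luc HEK293T cells cotreated with 5-fluorouridine at 10 µM final; viability measured 16 h after compound addition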
ELG1 MMS viab: confirmation of ELG1 repair inhibitors: viability with MMS. shares compounds with ELG1 DNA repair. Cell viability with MMS, ELG1-dependent DNA repair. Potency, µM (series often up to 46.1 µM), for inactives: top-dose activity change, negative = viability loss, actives largely listed as cytotoxic. hit rate 33% among 670. AID 624251;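 also: ELG1-luc HEK293T cells co-treated with 10 µM MMS; viability read 16 h after compound addition; % is scaled to controls: 0 for no effect and ±100 for the full control effect; nearly all actives have a fitted effect of over 60% in size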
ELG1 unstim viab: affects unstimulated cell viability, ELG1 hit counter-screen | shares compounds with ELG1 DNA repair | hit rate 8% among 900 | Potency, µM (doses to about 45.9 µM), inactives show at the top dose activity change, negative = loss of viability, usual class: cytotoxic | cell viability counter-screen, unstimulated, luminescence;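 also: compound exposure lasted 16 hours before reading; % is scaled to controls: 0 for no effect and ±100 for the full control effect; nearly all actives have a fitted effect of over 55% in size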
FLuc biochem: counter-screen for ELG1 repair inhibitors: firefly luciferase inhibition. shares compounds with ELG1 DNA repair. Potency, µM (doses to about 57.5 µM), without a hit: at the top dose activity, negative = inhibition, usual class: inhibitors. purified firefly luciferase, luminescence counter-screen. hit rate 10% among 350; also: % is scaled to controls: 0 for no effect and ±100 for the full control effect
Starred values were filed as active, the others as inactive; [ ] = remark or other dose. The list is not random: actives were taken first. Their share in the collection is about 3.8%. Calls follow the shape of the dose curve; as a rule, active = well fitted curve in the direction sought with a large enough effect; inconclusive = small, poorly fitted or top-dose-only effect, or another doubt; inactive = no such curve, though single readings can be large; an effect the other way counts as inactive or inconclusive. Potency is read from the fitted curve at half-maximal effect.

Screening CCOC(=O)C1CCN(c2cc3c(cc2NC(=O)c2ccccc2Br)n(C)c(=O)n3C)CC1 returned A549 tox -7%, Nrf2 block 8%, mIDH1 inhibitor -10%, ELG1 DNA repair 9.2µM*, Nrf2 activator 0%, ELG1 FLuc counter 0%, ELG1-Luc inh 7.9µM*, ELG1-Luc MMS inconclusive, ELG1 5-FU inconclusive, ELG1 MMS viab 7%, ELG1 unstim viab -1% and FLuc biochem 0%.
For Oc1c(C(c2ccccc2F)N2CCN(c3ccccc3F)CC2)sc2nc(-c3ccco3)nn12 (stereo not drawn) the results were A549 tox 10%, mIDH1 inhibitor -10% and Nrf2 activator 1%.
`COc1ccc(/C=N/NC(=O)c2ccoc2C)cc1CN1CCN(c2ccc(F)cc2)CC1` gave A549 tox -13%, Nrf2 block 8%, mIDH1 inhibitor -6%, ELG1 DNA repair 2.6µM*, Nrf2 activator 11%, ELG1-Luc inh 2.5µM*, ELG1-Luc MMS -10%, ELG1 5-FU inconclusive, ELG1 MMS viab -1% and ELG1 unstim viab inconclusive.
`O=C(COc1ccc(C(=O)NCC2CCCO2)cc1)Nc1cccc(C(F)(F)F)c1` (stereo not drawn) gave A549 tox -3%, Nrf2 block -29%, mIDH1 inhibitor 2%, ELG1 DNA repair 3.3µM*, Nrf2 activator 0%, ELG1-Luc inh inconclusive, ELG1-Luc MMS inconclusive, ELG1 5-FU 11%, ELG1 MMS viab inconclusive and ELG1 unstim viab -4%.
COc1ccc2c(CNCCc3ccco3)c(C(=O)O)n(Cc3ccc(F)cc3)c2c1 was read as A549 tox inconclusive, Nrf2 block 29%, mIDH1 inhibitor 14% and Nrf2 activator 7%.
`O=C(Nc1ccc(F)cc1)N(Cc1cccs1)Cc1cc2cc3c(cc2[nH]c1=O)OCO3` gave A549 tox 3%, Nrf2 block -33%, mIDH1 inhibitor 8%, ELG1 DNA repair 18µM*, Nrf2 activator 1%, ELG1 FLuc counter inconclusive, ELG1-Luc inh 8.9µM*, ELG1-Luc MMS 28µM*, ELG1 5-FU -6%, ELG1 MMS viab inconclusive, ELG1 unstim viab inconclusive and FLuc biochem -15%.
COc1ccc(NC(=O)C2CCN(C3=NS(=O)(=O)C(c4ccc(C)c(C)c4)=C3C)CC2)c(OC)c1 was read as A549 tox 4%, Nrf2 block 8% and Nrf2 activator 4%.
Screening COc1ccc2nc(SCC(=O)O)nc(C)c2c1 returned A549 tox -1%, Nrf2 block 23%, mIDH1 inhibitor 2%, ELG1 DNA repair 2% and Nrf2 activator 0%.
For Cc1ccc(NP(=O)(c2ccc(N(C)C)cc2NC(=O)c2cccs2)N2CCOCC2)cc1 (stereo not drawn) the results were A549 tox -15%, Nrf2 block 5%, mIDH1 inhibitor 4%, ELG1 DNA repair inconclusive and Nrf2 activator 9%.
`Cc1ccc(/C=C/C(=O)Nc2cccc(S(=O)(=O)N3CCOCC3)c2)o1` gave A549 tox 3%, Nrf2 block 19%, mIDH1 inhibitor 6%, ELG1 DNA repair -6% and Nrf2 activator 27%.
`Cc1nn(-c2ccccc2)c(N2CCCC2)c1/C=N/NC(=O)c1cc(-c2ccccc2)nc2ccccc12` gave A549 tox -4%, Nrf2 block 14%, mIDH1 inhibitor 5%, ELG1 DNA repair 3.7µM*, Nrf2 activator 3%, ELG1-Luc inh 7.9µM*, ELG1-Luc MMS inconclusive, ELG1 5-FU -6%, ELG1 MMS viab -8% and ELG1 unstim viab inconclusive.
`CC(C)(C)OC(=O)C[C@@H]1C/C=C\C[C@@H](CC(=O)N(CCO)Cc2ccccc2)C(=O)NC[C@H](c2ccccc2)OC1=O` gave A549 tox inconclusive, Nrf2 block inconclusive, mIDH1 inhibitor 2%, ELG1 DNA repair 1.5µM*, Nrf2 activator -1%, ELG1-Luc inh 13µM*, ELG1-Luc MMS 7.9µM*, ELG1 5-FU 11%, ELG1 MMS viab inconclusive and ELG1 unstim viab inconclusive.
Screening CCN(CC)C(=O)[C@H]1C[C@H](CC(=O)NCCN2CCOCC2)C(=O)N2CCc3c([nH]c4cc(-c5ccco5)ccc34)[C@]12C returned A549 tox 0%, Nrf2 block 12%, mIDH1 inhibitor -10%, ELG1 DNA repair 4% and Nrf2 activator 8%.
`Clc1ccc(CCNc2nc3ccccc3c3nc(-c4ccccc4)nn23)cc1` gave A549 tox 1%, Nrf2 block -20%, mIDH1 inhibitor -15% and Nrf2 activator 0%.
For CC1=CC(C)C(C[N+]2(C)CCCCC2)C(C)C1 (stereo not drawn) the results were A549 tox -4%, Nrf2 block 4%, mIDH1 inhibitor -11%, ELG1 DNA repair -4% and Nrf2 activator 1%.
For COc1cccc(C(=O)N/N=c2\oc3c(OC)cccc3cc2C(=O)NCc2ccccc2)c1 the results were A549 tox 12%, Nrf2 block 17%, mIDH1 inhibitor 6%, ELG1 DNA repair 4.1µM*, Nrf2 activator 1%, ELG1-Luc inh 2.2µM*, ELG1-Luc MMS inconclusive, ELG1 5-FU inconclusive, ELG1 MMS viab 4% and ELG1 unstim viab -13%.
